From PubChem BioAssay
FBW7 act: FBW7 E3 ligase activators, primary screen, biochemical, AlphaScreen, human; F-box/WD repeat-containing protein 7 (Homo sapiens), Q969H0; AlphaScreen FBW7–phospho-cyclin E peptide binding, activator screen; normalized activity (activation), % at 26.1 µM; hit rate 0.13% among 650,000; AID 1259310, 2017; in the data active = normalized activity above about 1.9%;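 also: purified mutant Fbw7 with reduced substrate affinity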
Target sequence (Q969H0 whole entry, looked up): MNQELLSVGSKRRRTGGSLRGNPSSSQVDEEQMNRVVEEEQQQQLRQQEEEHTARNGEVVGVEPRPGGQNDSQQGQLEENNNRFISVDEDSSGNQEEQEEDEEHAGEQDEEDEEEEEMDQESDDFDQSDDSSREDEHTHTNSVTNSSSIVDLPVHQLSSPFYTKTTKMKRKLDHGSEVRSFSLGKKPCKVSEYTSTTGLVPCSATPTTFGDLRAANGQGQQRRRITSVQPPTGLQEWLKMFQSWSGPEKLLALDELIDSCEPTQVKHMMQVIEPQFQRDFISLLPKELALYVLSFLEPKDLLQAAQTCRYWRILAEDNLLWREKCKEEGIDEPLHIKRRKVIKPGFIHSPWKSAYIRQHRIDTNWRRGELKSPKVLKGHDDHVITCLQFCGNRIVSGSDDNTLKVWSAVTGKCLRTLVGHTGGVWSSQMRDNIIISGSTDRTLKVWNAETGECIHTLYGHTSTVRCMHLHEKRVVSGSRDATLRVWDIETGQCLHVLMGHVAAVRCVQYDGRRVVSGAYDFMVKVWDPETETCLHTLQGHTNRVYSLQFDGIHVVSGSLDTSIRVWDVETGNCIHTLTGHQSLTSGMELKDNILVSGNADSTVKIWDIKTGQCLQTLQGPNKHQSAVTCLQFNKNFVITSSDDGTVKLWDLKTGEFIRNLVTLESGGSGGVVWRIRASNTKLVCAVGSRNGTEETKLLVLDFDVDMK
TEAD-YAP inh: TEAD-YAP interaction inhibition, primary screen, TEAD-YAP interaction inhibitor project, luminescence, HEK-TIYL cells; AID 1259422, 2018; inhibition, % at 9.12 µM; hit rate 1.4% among 640,000; TEAD-Gal4/YAP UAS-luciferase luminescence; in the data active = inhibition above about 32%;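 also: 0% = median of test compound wells and 100% = reference inhibitor wells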
MITF primary: MITF inhibitors, primary screen, biochemical, AlphaScreen, human | Microphthalmia-associated transcription factor (Homo sapiens), O75030 | inhibition, % at 2.6 µM | AlphaScreen MITF homodimerization, bead proximity signal | hit rate 0.91% among 650,000; in the data active = inhibition above about 50%;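 also: 0% = vehicle wells with protein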
GPR151 activ: activators of human GPR151, primary screen, cell-based, PathHunter beta-arrestin, luminescence; activation, % at 11.2 µM; G-protein coupled receptor 151 (Homo sapiens), Q8TDV0; PathHunter beta-arrestin GPR151 cells; hit rate 1% among 650,000; in the data active = activation above about 4.9%;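 also: 0% = median of compound wells and 100% = cells with positive control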
* hit, by the source's call. Hits are enriched below; roughly 3.4% of the tested compounds scored in any of these assays.

What do the screens show for `CCOc1cc(/C=C2/NC(=O)NC2=O)c(Br)cc1O`?
FBW7 act: 0; TEAD-YAP inh: 44*; MITF primary: -28; GPR151 activ: 0

How did COc1ccc(C(=O)Nc2ccc(F)c([N+](=O)[O-])c2)c(OC)c1 do in these assays?
FBW7 act: 0; TEAD-YAP inh: -8; MITF primary: 15; GPR151 activ: -1

Results for C=CCOC(=O)C1=C(C)NC2=C(C(=O)CCC2)C1c1cc(OC)c(OC)cc1[N+](=O)[O-] (stereo not given) ?
FBW7 act: -1; TEAD-YAP inh: 32*; MITF primary: 10; GPR151 activ: 2

What do the screens show for `c1cc(CNc2ccc3ncc(-c4ccc5c(c4)OCO5)n3n2)ccn1`?
FBW7 act: 0; TEAD-YAP inh: 50*; MITF primary: 5; GPR151 activ: 0

What do the screens show for `O=C(Cc1ccc2c(c1)OCO2)Nc1cc(Nc2ccccc2-c2ncn[nH]2)c(F)cn1`?
FBW7 act: 1; TEAD-YAP inh: 54*; MITF primary: 19; GPR151 activ: -1

How did CC(=O)N1CCN(Cc2cc(C)ccc2C)CC1 do in these assays?
FBW7 act: 0; TEAD-YAP inh: 8; MITF primary: 1; GPR151 activ: 1

Results for COCCNc1ccc2ncc(-c3ccc4c(c3)OCO4)n2n1 ?
FBW7 act: 0; TEAD-YAP inh: 39*; MITF primary: 4; GPR151 activ: 2

What do the screens show for `CCC(C)(C)c1ccc(OCC(=O)Nc2cccc(C(=O)O)c2)cc1`?
FBW7 act: 0; TEAD-YAP inh: 38*; MITF primary: -35; GPR151 activ: -2

Results for Cc1ccc(C)c(N2C(=N)SCC2=O)c1 ?
FBW7 act: 0; TEAD-YAP inh: 11; MITF primary: 3; GPR151 activ: 2

Results for CCOC(=O)C1=C(C)N=c2s/c(=C\c3ccc(OCc4ccc(Cl)cc4)c(OC)c3)c(=O)n2C1c1ccc(C(C)C)cc1 (stereo not given) ?
FBW7 act: 0; TEAD-YAP inh: -11; MITF primary: -15; GPR151 activ: 0

What do the screens show for `O=C(CSc1nnc2ccc(-c3ccco3)nn12)N1CCc2ccccc21`?
FBW7 act: 0; TEAD-YAP inh: -4; MITF primary: 11; GPR151 activ: 2

How did CN(Cc1ccccc1)C(=S)Nc1ccccc1Br do in these assays?
FBW7 act: 0; TEAD-YAP inh: -13; MITF primary: -11; GPR151 activ: 0

How did Cc1cccc(NC(=O)CSc2nc(C)cc(C)c2C#N)n1 do in these assays?
FBW7 act: 0; TEAD-YAP inh: 81*; MITF primary: -14; GPR151 activ: 0

How did Cc1ccc(OCC(=O)Nc2cc(C)on2)c(C)c1 do in these assays?
FBW7 act: 0; TEAD-YAP inh: -1; MITF primary: -12; GPR151 activ: -1

Results for OCCCNc1ccc2ncc(-c3ccc4c(c3)OCO4)n2n1 ?
FBW7 act: 0; TEAD-YAP inh: 61*; MITF primary: -10; GPR151 activ: 1

Results for CCOc1cc(C(=O)OCC(=O)N2C(C)CCCC2C)cc(OCC)c1OCC (stereo not given) ?
FBW7 act: 0; TEAD-YAP inh: 9; MITF primary: -10; GPR151 activ: -2

How did CCN1C(=O)/C(=C\c2ccccc2)SC1=S do in these assays?
FBW7 act: 0; TEAD-YAP inh: -9; MITF primary: -4; GPR151 activ: 1

What do the screens show for `CC(C)n1cnc2c(NC3CC3)nc(-c3ccc(C(N)=O)cc3)nc21`?
FBW7 act: 1; TEAD-YAP inh: 40*; MITF primary: 13; GPR151 activ: -1

Results for Cc1ccc(-n2[nH]c(C)c(/C=N/c3ccccn3)c2=O)cc1 ?
FBW7 act: 0; TEAD-YAP inh: 5; MITF primary: -7; GPR151 activ: -3

How did O=S(=O)(NCc1csc(-c2cccs2)n1)c1ccc(-c2ccccn2)s1 do in these assays?
FBW7 act: 2.1*; TEAD-YAP inh: 2; MITF primary: 10; GPR151 activ: 1

Results for O=C1CC(N2CCCC2)C(=O)N1c1ccc(Cl)cc1 (stereo not given) ?
FBW7 act: 0; TEAD-YAP inh: 1; MITF primary: -2; GPR151 activ: 0

How did CC1CN(C2CCN(Cc3ccc(Br)cc3)CC2)CC(C)O1 (stereo not given) do in these assays?
FBW7 act: 0; TEAD-YAP inh: 5; MITF primary: 46; GPR151 activ: 2

Results for O=C(C1CCCO1)N1CCC(c2ccnc(-c3ccccc3)n2)CC1 (stereo not given) ?
FBW7 act: 0; TEAD-YAP inh: 1; MITF primary: 9; GPR151 activ: -2

How did Cc1ccc2cc3c(nc2c1)-c1ccccc1C3 do in these assays?
FBW7 act: 0; TEAD-YAP inh: 60*; MITF primary: 9; GPR151 activ: -10

Results for Cn1c(O)c(/C=N/NC(=O)c2cccc3ccccc23)c2ccccc21 ?
FBW7 act: 0; TEAD-YAP inh: 14; MITF primary: -2; GPR151 activ: 0

How did Cc1cnc(NCc2ccc3c(c2)OCO3)nc1Nc1ccc(N2CCOCC2)cc1 do in these assays?
FBW7 act: 0; TEAD-YAP inh: 42*; MITF primary: 16; GPR151 activ: -1

How did Cc1cc(-n2cccn2)ccc1CN1CCN(C2CCCCC2)C(CCO)C1 (stereo not given) do in these assays?
FBW7 act: 0; TEAD-YAP inh: 6; MITF primary: 1; GPR151 activ: 2

Results for COc1ccc(NC(=O)C2CC23CCN(C/C=C/c2ccco2)CC3)cc1Cl (stereo not given) ?
FBW7 act: 0; TEAD-YAP inh: -2; MITF primary: -11; GPR151 activ: 2

What do the screens show for `O=C(NCCn1cc(SCC(=O)N2CCCCCC2)c2ccccc21)c1c(F)cccc1F`?
FBW7 act: -1; TEAD-YAP inh: 34*; MITF primary: 7; GPR151 activ: 3

What do the screens show for `O=C(Nc1sc2c(c1C(=O)O)CCCCC2)c1cccs1`?
FBW7 act: 0; TEAD-YAP inh: 42*; MITF primary: 0; GPR151 activ: -8

How did CC1=C(C(=O)OCCc2ccccc2)C(c2cccc(Cl)c2)NC(=O)N1 (stereo not given) do in these assays?
FBW7 act: 0; TEAD-YAP inh: 6; MITF primary: -3; GPR151 activ: 1

Results for CCN1C(=O)NC(c2ccc([N+](=O)[O-])cc2)C(C(=O)OCCOc2ccccc2)=C1C (stereo not given) ?
FBW7 act: 0; TEAD-YAP inh: 1; MITF primary: 9; GPR151 activ: 0

How did Cc1nnc(SCC(=O)Nc2ccc(Cl)cc2Cl)s1 do in these assays?
FBW7 act: 0; TEAD-YAP inh: 10; MITF primary: 3; GPR151 activ: 0

What do the screens show for `O=C(/C=C/Nc1ccc(F)cc1F)c1ccccc1`?
FBW7 act: 0; TEAD-YAP inh: 84*; MITF primary: -23; GPR151 activ: -2

What do the screens show for `CCOC(=O)C1=C(C)NC2=C(C(=O)CC(c3ccc(OC)cc3)C2)C1c1ccc(N(C)C)cc1` (stereo not given)?
FBW7 act: 0; TEAD-YAP inh: 3; MITF primary: 4; GPR151 activ: 0

Results for CC/C(C)=N\NC(=O)c1cc(OC)c(OC)c(OC)c1 ?
FBW7 act: 0; TEAD-YAP inh: 58*; MITF primary: 12; GPR151 activ: 4
